Measured values published in PubChem BioAssay (NCATS).
Several values for one entry are separate records, joined by “and”; a condition that tells them apart may be missing. Equal values may be shown once. Values without a mark were called inactive. Unless noted, the call rests on the fitted dose curve. Records with an inconclusive call do not appear.

Target: Alpha-galactosidase A (Homo sapiens) (UniProt P06280)
Experiment: Counterscreen for Glucocerebrosidase Inhibitors: qHTS Assay for Human alpha-Galactosidase at pH 4.5 (AID 992; active means well fitted curve in the direction sought with a large enough effect; an effect the other way counts as inactive or inconclusive; further: 0% is about no effect)
Conditions: purified enzyme, fluorogenic substrate; series mostly up to 76.9 µM; activity change, negative = inhibition: at the top concentration
Summary of the method: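 Fluorogenic 1536-well qHTS at pH 4.5 (citrate, Tween-20): 2 nM enzyme, 80 uM 4-MU-alpha-galactoside, 20 min room temperature, NaOH/glycine stop. Titration 0.7 nM to 77 uM, data normalized to no-enzyme and full-activity controls, Hill-fitted AC50.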

Chain of Alpha-galactosidase A (Homo sapiens) (P06280 whole entry, looked up): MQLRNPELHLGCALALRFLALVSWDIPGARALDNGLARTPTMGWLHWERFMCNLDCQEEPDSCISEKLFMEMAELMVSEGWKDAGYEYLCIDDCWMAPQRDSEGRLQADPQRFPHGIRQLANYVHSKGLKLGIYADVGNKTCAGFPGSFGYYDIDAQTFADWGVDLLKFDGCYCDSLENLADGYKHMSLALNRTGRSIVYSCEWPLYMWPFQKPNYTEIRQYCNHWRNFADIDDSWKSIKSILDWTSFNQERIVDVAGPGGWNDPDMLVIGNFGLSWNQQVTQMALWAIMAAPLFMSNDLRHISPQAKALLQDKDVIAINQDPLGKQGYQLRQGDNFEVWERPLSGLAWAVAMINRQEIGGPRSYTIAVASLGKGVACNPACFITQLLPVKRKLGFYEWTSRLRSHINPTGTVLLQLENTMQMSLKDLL

| SMILES | activity change, negative = inhibition [%] |
| --- | --- |
| CCN(CC)CCNC(=O)c1cc(Cl)c(N)cc1OC | -0.943 |
| CCN(CC)CCOC(=O)C1(C2CCCCC2)CCCCC1 | -4.73 |
| CCCCCCCCCCCCCCCC(=O)NCCO | 3.04 |
| OCc1cc(C(O)CNCCCCCCOCCCCc2ccccc2)ccc1O (centres undefined) | -1.48 |
| CC1=C(CC(=O)O)c2cc(F)ccc2/C1=C\c1ccc(S(C)(=O)=O)cc1 | -1.34 |
| COC(=O)C1=C(C)NC(C)=C(C(=O)OC)C1c1ccccc1[N+](=O)[O-] | -7.38 |
| COc1ccc(Cl)cc1C(=O)NCCc1ccc(S(=O)(=O)NC(=O)NC2CCCCC2)cc1 | 4.61 |
| C=Cc1c(C)c2cc3[nH]c(cc4nc(cc5nc(cc1[nH]2)C(C)=C5CCC(=O)O)C(CCC(=O)O)=C4C)c(C)c3C=C | -3.19 |
| N=c1c[n+](N2CCOCC2)[n-]o1 | -0.256 |

Target: alpha-glucosidase (Oryza sativa, rice) (UniProt Q653V4)
Experiment: Counterscreen for Glucocerebrosidase Inhibitors: qHTS Assay for Rice alpha-Glucosidase at pH 5.0 (AID 997; active means well fitted curve in the direction sought with a large enough effect; an effect the other way counts as inactive or inconclusive;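 further: 0% = full activity with enzyme and -100% = basal without enzyme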)
Conditions: rice alpha-glucosidase enzyme activity; series mostly up to 76.9 µM; activity change, negative = inhibition: at the top concentration
Summary of the method: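 Endpoint fluorogenic assay at pH 5.0: compounds (0.7 nM to 77 uM) titrated against 4 nM rice enzyme and 400 uM 4-MU-alpha-glucoside for 20 min at room temperature; NaOH/glycine stop, read ex 365/em 440 nm, Hill-fitted AC50.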

| SMILES | activity change, negative = inhibition [%] |
| --- | --- |
| CCN(CC)CCNC(=O)c1cc(Cl)c(N)cc1OC | 0.15 |
| CCN(CC)CCOC(=O)C1(C2CCCCC2)CCCCC1 | -6.7 |
| CCCCCCCCCCCCCCCC(=O)NCCO | -1.32 |
| OCc1cc(C(O)CNCCCCCCOCCCCc2ccccc2)ccc1O (centres undefined) | 0.922 |
| CC1=C(CC(=O)O)c2cc(F)ccc2/C1=C\c1ccc(S(C)(=O)=O)cc1 | -1.02 |
| COC(=O)C1=C(C)NC(C)=C(C(=O)OC)C1c1ccccc1[N+](=O)[O-] | -2.72 |
| COc1ccc(Cl)cc1C(=O)NCCc1ccc(S(=O)(=O)NC(=O)NC2CCCCC2)cc1 | -3.01 |
| C=Cc1c(C)c2cc3[nH]c(cc4nc(cc5nc(cc1[nH]2)C(C)=C5CCC(=O)O)C(CCC(=O)O)=C4C)c(C)c3C=C | -7.58 |
| N=c1c[n+](N2CCOCC2)[n-]o1 | -2.53 |

System: not listed separately
Experiment: Validation of Assay for Modulators of Lamin A Splicing (AID 1459; active means well fitted curve in the direction sought with a large enough effect in the signal ratio; the % refers to the signal ratio;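 further: cells exposed to compound for two days before reading; 0% is about no effect; ratio rise marks activators and ratio drop marks inhibitors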)
Conditions: Lamin A splicing dual RFP/GFP fluorescence reporter; series mostly up to 9.22 µM; ratio change, both ways: at the top concentration
Summary of the method: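 Dual-reporter HeLa S3 line (lamin A-EGFP minigene, DsRed2) treated with compounds 48 hrs, 0.5% DMSO final. Endpoint: EGFP/DsRed2 total intensity ratio from laser-scanning microplate cytometry.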

| SMILES | ratio change, both ways [%] |
| --- | --- |
| CC(C)(C(=O)O)c1ccc(C(O)CCCN2CCC(C(O)(c3ccccc3)c3ccccc3)CC2)cc1 (centres undefined) | -22.5 |
| CNCC(O)c1ccc(O)c(O)c1 (centres undefined) | 5.81 |
| CCN(CC)CCNC(=O)c1cc(Cl)c(N)cc1OC | -7.09 |
| CNCCC(Oc1ccc(C(F)(F)F)cc1)c1ccccc1 (centres undefined) | -8.55 |
| CCN(CC)CCOC(=O)C1(C2CCCCC2)CCCCC1 | 12.2 |
| CC(CN(C)C)CN1c2ccccc2CCc2ccccc21 (centres undefined) | -13.3 |
| CCCCCCCCCCCCCCCC(=O)NCCO | 4.32 |
| OCc1cc(C(O)CNCCCCCCOCCCCc2ccccc2)ccc1O (centres undefined) | 6.33 |
| CC1=C(CC(=O)O)c2cc(F)ccc2/C1=C\c1ccc(S(C)(=O)=O)cc1 | -8.61 |
| CN1CCN(C2Cc3ccccc3Sc3ccc(Cl)cc32)CC1 (centres undefined) | 5.3 |
| CC(CN1c2ccccc2Sc2ccccc21)N(C)C (centres undefined) | 5.05 |
| COC(=O)C1=C(C)NC(C)=C(C(=O)OC)C1c1ccccc1[N+](=O)[O-] | -4.79 |
| COc1ccc(Cl)cc1C(=O)NCCc1ccc(S(=O)(=O)NC(=O)NC2CCCCC2)cc1 | -6.53 |
| CC(C)(C)c1onc(OCP(=O)(O)O)c1CC(N)C(=O)O (centres undefined) | -2.05 |
| C=Cc1c(C)c2cc3[nH]c(cc4nc(cc5nc(cc1[nH]2)C(C)=C5CCC(=O)O)C(CCC(=O)O)=C4C)c(C)c3C=C | -7.15 |
| N=c1c[n+](N2CCOCC2)[n-]o1 | -4.91 |
| O=C1N=C(O)CN1/N=C/c1ccc(-c2ccc([N+](=O)[O-])cc2)o1 | 6.13 |

System: not listed separately
Experiment: qHTS Assay for Lipid Storage Modulators (AID 1519); further: on the % scale 0 is the no-effect control and ±100 the full control effect
Conditions: Drosophila S3 cells, BODIPY lipid droplet/cell ratio, laser cytometry; at 25.7 µM (top of the series); cells loaded with oleic acid
Summary of the method: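 Cells seeded at 5,000 per well were treated with compounds over a concentration series and loaded with oleic acid (400 uM, as added). Lipid droplet fluorescence (488 nm excitation, 500-530 nm channel) was read by laser-scanning cytometry and normalized to 20 uM Triacsin C.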

| SMILES | activity change, negative = inhibition [%] |
| --- | --- |
| CCN(CC)CCOC(=O)C1(C2CCCCC2)CCCCC1 | -3.18 |
| CCOc1ccc2ccccc2c1C(=O)N[C@@H]1C(=O)N2[C@@H]1SC(C)(C)[C@@H]2C(=O)O | -0.855 |
| COc1ccc2c(c1)C(=O)N(CCc1ccc(S(=O)(=O)NC(=O)NC3CCCCC3)cc1)C(=O)C2(C)C | -1.13 |
| CC1(C)OC(=O)NC1=O | -0.879 |
| COc1ccc(Cl)cc1C(=O)NCCc1ccc(S(=O)(=O)NC(=O)NC2CCCCC2)cc1 | 1.56 |
| C[C@H](N)[C@H](O)c1cccc(O)c1 | -0.37 |
| CCCCN1CCCC[C@H]1C(=O)Nc1c(C)cccc1C | -1.47 |

Same assay, conditions: Drosophila S3 cells, BODIPY lipid droplet/cell ratio, laser cytometry; at 57.5 µM (top of the series); cells loaded with oleic acid

| SMILES | activity change, negative = inhibition |
| --- | --- |
| CC(C)(C(=O)O)c1ccc(C(O)CCCN2CCC(C(O)(c3ccccc3)c3ccccc3)CC2)cc1 (centres undefined) | 2.57% and -0.0758% |
| Cc1ccc(C(C)C)cc2c(C)ccc1-2 | 7.53% |
| NCC(=O)CCC(=O)O | 1.06% |
| O=C(O)c1ccccc1O | 9.55% |
| CCN(CC)CCOC(=O)C1(C2CCCCC2)CCCCC1 | 4.04% and 0.569% |
| CC(CN(C)C)CN1c2ccccc2CCc2ccccc21 (centres undefined) | 8.3% and -0.445% |
| O=c1cc[nH]c(=S)[nH]1 | 7.12% |
| CN1CCOC(c2ccccc2)c2ccccc2C1 (centres undefined) | 6.92% |
| OCc1cc(C(O)CNCCCCCCOCCCCc2ccccc2)ccc1O (centres undefined) | -1.85% |
| OCC(O)CN1CCN(c2ccccc2)CC1 (centres undefined) | 11.8% |
| CN1CCN(C2Cc3ccccc3Sc3ccc(Cl)cc32)CC1 (centres undefined) | 1.27% |
| CC(CN1c2ccccc2Sc2ccccc21)N(C)C (centres undefined) | 7.97% and 1.76% |
| COc1ccc(Cl)cc1C(=O)NCCc1ccc(S(=O)(=O)NC(=O)NC2CCCCC2)cc1 | 12.5% and -0.0195% |
| CC(C)(C)c1onc(OCP(=O)(O)O)c1CC(N)C(=O)O (centres undefined) | -0.922% |
| C=Cc1c(C)c2cc3[nH]c(cc4nc(cc5nc(cc1[nH]2)C(C)=C5CCC(=O)O)C(CCC(=O)O)=C4C)c(C)c3C=C | 12.2% |
| N=c1c[n+](N2CCOCC2)[n-]o1 | -0.431% |
| O=c1cc(CO)occ1O | 0.978% |
